Reference: PubChem BioAssay AID1851 (National Center for Advancing Translational Sciences (NCATS), 2009)
“And” between values parts separate entries of the source, which are not always exact repeats. Identical values can stand only once. Out of some 16,000 compounds screened, about 2,600 (16%) were called active. Roughly 20% stayed inconclusive and do not appear here. The call rests on the fitted dose curve; in most records, active means well fitted curve in the direction sought with a large enough effect; inconclusive means small, poorly fitted or top-dose-only effect, or effect the other way; inactive means no such curve, though single readings can be large or run the other way. These entries were drawn from the full list. Some compounds were tested as several samples or in several runs, with calls that do not always agree.

The molecules below were run against Cytochrome P450 2D6 (Homo sapiens) (UniProt P10635) (assay: Cytochrome panel assay with activity outcomes). Conditions: recombinant CYP, pro-luciferin dealkylation, luminescence, p450-cyp2d6; series mostly up to 57.1 µM; activity, negative = inhibition: at the top concentration.
On the % scale 0 is the no-effect control and ±100 the full control effect.

Sequence of Cytochrome P450 2D6 (Homo sapiens) (P10635 whole entry, looked up): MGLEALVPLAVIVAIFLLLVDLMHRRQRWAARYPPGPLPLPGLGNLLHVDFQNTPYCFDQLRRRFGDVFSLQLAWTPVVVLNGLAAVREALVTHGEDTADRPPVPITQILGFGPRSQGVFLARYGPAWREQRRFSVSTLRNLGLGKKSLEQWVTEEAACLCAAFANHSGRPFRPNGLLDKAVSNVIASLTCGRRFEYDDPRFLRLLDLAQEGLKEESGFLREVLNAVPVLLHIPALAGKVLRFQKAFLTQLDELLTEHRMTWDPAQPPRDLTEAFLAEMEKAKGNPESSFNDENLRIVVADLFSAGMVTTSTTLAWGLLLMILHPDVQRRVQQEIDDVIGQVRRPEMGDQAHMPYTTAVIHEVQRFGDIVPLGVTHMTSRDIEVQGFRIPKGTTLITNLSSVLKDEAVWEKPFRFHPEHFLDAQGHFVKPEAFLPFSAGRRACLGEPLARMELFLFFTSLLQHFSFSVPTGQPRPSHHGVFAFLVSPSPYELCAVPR

Row | SMILES | activity, negative = inhibition | AC50
1 | CCn1c(=O)c2[nH]c(-c3ccccc3)nc2n(CC)c1=O | 3.55% (inactive) | –
2 | CCCC12CN3CC(CCC)(CN(C1)C3C(O)C(O)C(O)CO)C2=O (centres undefined) | -18.7% (inactive) | –
3 | CSc1nc2n(n1)C(c1cc(Br)ccc1F)C(C(=O)N(C)C)=C(C)N2 (centres undefined) | 6.18% (inactive) | –
4 | CC(NC(=O)c1ccccc1)c1nc2ccccc2n1Cc1ccccc1F (centres undefined) | – | 14.1 µM (active)
5 | COc1ccc(N(CC(=O)NCc2cccc(OC)c2)S(=O)(=O)c2c(C)noc2C)cc1 | – | 14.1 µM (active)
6 | Cc1ccc(COn2c(-c3ccc(Cl)cc3)nc3ccc([N+](=O)[O-])cc32)cc1 | -20.1% (inactive) | –
7 | CCOCCCNC(=O)CCS(=O)(=O)Cc1ccc(C)cc1 | -3.09% (inactive) | –
8 | O=C(O)c1cc([N+](=O)[O-])ccc1NCCCc1ccccc1 | -2.49% (inactive) | –
9 | CO[C@H]1COC(=O)[C@H](Cc2ccccc2)NC(=O)C/C=C\[C@@H](C)[C@H](OC)COC(=O)C/C=C\[C@@H]1C | 11.3% [at 11.4 µM] (inactive) | –
10 | Cc1c(NC(=O)CSc2nnc3c4ccccc4n(CCc4ccccc4)c3n2)c(=O)n(-c2ccccc2)n1C | -25.1% (inactive) | –
11 | CN(C)Cc1ccccc1-c1cc(N(C)Cc2ccco2)ncn1 | – | 7.94 µM (active)
12 | CCC(=O)Nc1cccc(NC(=O)c2cccc([N+](=O)[O-])c2)c1 | -8.59% (inactive) | –
13 | O=S(=O)(c1ccc(F)cc1)N1CC2CCCN2c2ccc(C(F)(F)F)cc21 (centres undefined) | -9.59% (inactive) | –
14 | CC(C)CCOc1ccc(NC(=O)C2OC3OC(C)(C)OC3C3OC(C)(C)OC23)cc1 (centres undefined) | 0.481% (inactive) | –
15 | Cc1cc(N2CCOCC2)ccc1/C=C1\SC(=O)N(C(C)C)C1=O | -6.56% (inactive) | –
16 | Cn1c(=O)c(-c2ccc(F)cc2)nc2cnc(Oc3ccccc3)nc21 | 1.71% (inactive) | –
17 | CN1CCN(CC(=O)N2c3ccccc3C(=O)Nc3cccnc32)CC1 | – | inactive and 31.6 µM (active)
18 | CCS(=O)(=O)N1CCC(C(=O)NCCCN2CCCC2)CC1 | -1.23% (inactive) | –
19 | C[C@@H](CC(=O)O)[C@@H](N)C(=O)O | 4.74% (inactive) | –
20 | CCN(CC)S(=O)(=O)c1ccc(OC)c(NC(=O)c2cc([N+](=O)[O-])ccc2Cl)c1 | 7.36% (inactive) | –
21 | COC(=O)[C@H](Cc1ccccc1)NC(=O)N1CCN(Cc2ccccc2)CC1 | – | 11.2 µM (active)
22 | COc1ccc(CNC(=O)CN(CC2CCCO2)C(=O)CNS(=O)(=O)c2ccccc2)cc1 (centres undefined) | -2.1% (inactive) | –
23 | Cc1[nH]nc(N2CCCCCC2)c1[N+](=O)[O-] | – | 15.8 µM (active)
24 | O=C(c1cnccn1)N1CCC2(CC1)CCN(c1ccccn1)CC2 | -5.17% (inactive) | –
25 | Cc1cnc(CNc2ncnc3ccc(-c4cccc(C#N)c4)cc23)cn1 | -4.92% (inactive) | –
26 | COC(=O)C/C=C\[C@H](C)[C@H](CO)NS(=O)(=O)c1ccc(C)cc1 | -10.6% [at 11.4 µM] (inactive) | –

Row | SMILES | activity, negative = inhibition | AC50
27 | O=C(O)CC[C@]1(C(=O)O)CCC(=O)c2ccccc21 | 10.4% [at 11.4 µM] (inactive) | –
28 | Cc1cc(NS(=O)(=O)c2ccc(NC(=O)CN3C(=O)c4ccccc4C3=O)cc2)nc(C)n1 | -5.29% (inactive) | –
29 | CN(Cc1ccco1)c1ncnc2ccc(-c3cccnc3)cc12 | – | 2 µM (active)
30 | COc1ccc(OC)c(NC(=O)Cn2cccc2)c1 | -4.42% (inactive) | –
31 | COc1ccccc1CN1CC[C@@]2(CCCN(S(=O)(=O)c3ccccc3)C2)C1 | – | 0.01 µM (active)
32 | CCCN(CCC)S(=O)(=O)c1ccc(C(=O)O)cc1 | 1.42% [at 25.6 µM] (inactive) | –
33 | CSC1=N/C(=C\c2ccc(Br)o2)C(=O)S1 | 1.51% (inactive) | –
34 | COc1ccccc1NC(=O)CN1CCN(c2ccccc2F)CC1 | -23.7% (inactive) | –
35 | COc1ccc(N2CCN(Cc3nc4c(c(=O)n(C)c(=O)n4C)n3CC(C)=O)CC2)cc1 | 0.904% (inactive) | –
36 | Cc1cnc(CNc2cc(-c3ccccc3C)ncn2)cn1 | -0.691% (inactive) | –
37 | CCOC(=O)c1c(C)[nH]c(C)c1C(=O)COC(=O)c1cccc(S(=O)(=O)N(CC)CC)c1 | – | 17.8 µM (active)
38 | COc1cccc(Cn2c(=O)c(-c3cccc(C#N)c3)nc3cnc(N4CCN(C)CC4)nc32)c1 | -0.672% (inactive) | –
39 | c1ccc2sc(SCN(C3CCCCC3)C3CCCCC3)nc2c1 | – | 1.58 µM (active)
40 | CCOC(=O)c1ccc(-c2ccc(/C=C(\C#N)C(=O)NCC3CCCO3)o2)cc1 (centres undefined) | -17.3% (inactive) | –
41 | Cc1cccc(N(CC(=O)N2CCOCC2)S(C)(=O)=O)c1 | 6.15% (inactive) | –
42 | CC(C)(C)[Si](C)(C)c1c2c(nc3ccc(OCc4ccccc4)cc13)-c1cccc(=O)n1C2 | -2.79% (inactive) | –
43 | CCOC(=O)NNC1CC(=O)N(c2ccc(OC)cc2)C1=O (centres undefined) | -3.68% (inactive) | –
44 | O=C(O)C(=O)/C=C(\O)c1ccc(Br)cc1 | -0.0145% [at 11.4 µM] (inactive) | –
45 | O=[N+]([O-])C(/C=C(\Cl)[N+](=O)[O-])=C1N(Cc2ccc(Cl)nc2)CCN1Cc1ccc(Cl)nc1 | – | 15.8 µM (active)
46 | O=C(c1cnccn1)N1CCC2(CCCN(Cc3nccs3)C2)CC1 | – | 7.94 µM (active)
47 | CCc1ccc2c(-c3cccc(Cl)c3)nc(=O)n(CC)c2n1 | -15% (inactive) | –
48 | Cc1ccc(-n2c(O)cnc2Nc2nc(C)cc(C)n2)cc1 | – | 12.6 µM (active)
49 | CO[C@H]1COC(=O)[C@H]2CCCN2C(=O)[C@@H](C)COC(=O)C/C=C\[C@@H]1C | 19.9% [at 11.4 µM] (inactive) | –
50 | CCNc1ncc2nc(-c3cn(C)c4ccccc34)c(=O)n(Cc3cccs3)c2n1 | -17.1% (inactive) | –
51 | COc1cccc(Cn2c(=O)c(-c3cccs3)nc3cnc(Nc4cccc(OC)c4)nc32)c1 | 9.04% (inactive) | –
52 | CC(=O)OC[C@@H]1O[C@H](C/C=N\O[C@@H](C)CN2CCCCc3nc(C)c(C)cc32)C=C[C@@H]1OC(C)=O | – | 3.16 µM (active)

Row | SMILES | activity, negative = inhibition | AC50
53 | CCOc1ccc(-c2nnn(CC(=O)Nc3cc(OC)ccc3OC)n2)cc1OCC | -15.6% (inactive) | –
54 | CCOC(=O)c1c(C)oc2c1c(C=NC1CCS(=O)(=O)C1)c(O)c1ccccc12 (centres undefined) | 16% (inactive) | –
55 | N#Cc1cccc(NC(=O)N2CCC3(CC2)CCN(C(=O)c2cccc(F)c2)CC3)c1 | -13.4% (inactive) | –
56 | CCCCn1c(SC(C)C(N)=O)nc2cc(C(=O)OC)ccc2c1=O (centres undefined) | 28.8% (inactive) | –
57 | C[C@@H](C(=O)O)/C(=C/c1ccc2c(c1)OCO2)C(=O)O | 14.3% [at 11.4 µM] (inactive) | –
58 | Oc1c(Br)cc(Br)cc1CN(Cc1cc(Br)cc(Br)c1O)C1CCCCC1 | – | 0.251 µM (active)
59 | O=C1c2ccc3c4c(ccc(c24)C(=O)N1c1ccc2ccccc2c1)CC3 | -2.14% (inactive) | –
60 | CC(=O)c1cnc2c(C(=O)O)cnn2c1C | 3.23% (inactive) | –
61 | COc1ncc2nc(-c3cn(C)c4ccccc34)c(=O)n(C)c2n1 | 3.38% (inactive) | –
62 | CSc1ccccc1N1CCN(C(=O)Nc2ccc3c(c2)NC(=O)CO3)CC1 | 7.94% (inactive) | –
63 | CCCN(CCc1ccccc1)[C@H]1CCc2c(O)cccc2C1 | – | 0.501 µM (active)
64 | N[C@@H](Cc1cc(CP(=O)(O)O)cc(-c2ccccc2Cl)c1)C(=O)O | 1.24% (inactive) | –
65 | O=c1[nH]c(=O)c2nc3ccccc3nc2[nH]1 | 9.16% (inactive) | –
66 | Cn1c(C(N)=O)cnc1Sc1ncc(C(F)(F)F)cc1Cl | -16.3% (inactive) | –
67 | COC(=O)C1=C(C)NC(C)=C([N+](=O)[O-])[C@H]1c1ccccc1C(F)(F)F | -16.4% (inactive) | –
68 | C[C@H](NC[C@H](O)CP(=O)(O)CC1CCCCC1)c1ccc(Cl)c(Cl)c1 | 0.922% (inactive) | –
69 | CC(=O)c1cccc(NC(=O)Oc2ccccc2)c1 | -0.0879% (inactive) | –
70 | O=C(NCCNc1ccc([N+](=O)[O-])cc1)c1ccccc1Br | – | 11.2 µM (active)
71 | O=C(OCn1nnc2ccccc2c1=O)c1cccnc1 | 13.3% (inactive) | –
72 | Cc1cc(NC(=O)c2cccc(F)c2)no1 | -5.34% (inactive) | –
73 | CCCN(CCC)C[C@@H]1CCCCN1CCNC(=O)N1c2ccccc2C(=O)Nc2cccnc21 | – | 2.51 µM (active)
74 | O=[N+]([O-])c1ccc(C2CCCC/C2=N\OCc2cccc(F)c2)c([N+](=O)[O-])c1 (centres undefined) | -13.9% (inactive) | –
75 | N#CCCn1c(=O)c(-c2ccccc2)nc2cnc(Oc3cccc(Cl)c3)nc21 | 2.25% (inactive) | –
76 | COCCn1c(=O)c(C)nc2cnc(N3CCN(C)CC3)nc21 | 14.1% (inactive) | –
77 | Cc1sc2nc(SCC(=O)C(C)(C)C)n(Cc3ccco3)c(=O)c2c1C | -6.32% (inactive) | –
78 | Nc1nc(N)nc(CCCc2nc(N)nc(N)n2)n1 | 19.1% [at 11.4 µM] (inactive) | –

Row | SMILES | activity, negative = inhibition | AC50
79 | Clc1ccc(N2CCCCCC2)nn1 | -3.2% (inactive) | –
80 | Cc1cc(C)cc(N(C(=O)c2ccccn2)C(C(=O)NC2CCCCC2)c2cccs2)c1 (centres undefined) | -12.5% (inactive) | –
81 | CCCCCc1nc2c(=O)[nH]c3ccccc3c2o1 | -9.54% (inactive) | –
82 | O=C(c1ccc(Cl)cc1)N1CCN(c2cc(=O)[nH]nc2-c2ccccc2)CC1 | 6.15% (inactive) | –
83 | CC1(C)O[C@H]2[C@@H](c3[nH]nc4c(=O)[nH]c(=O)[nH]c34)OC[C@H]2O1 | 17% [at 11.4 µM] (inactive) | –
84 | O=C(Nc1cccnc1Cl)C1c2ccccc2Oc2ccccc21 | 9.13% (inactive) | –
85 | O=C(/C=C/c1ccc2ccccc2c1)c1ccoc1 | -5.53% (inactive) | –
86 | O=C(COc1ccccc1C(=O)N/N=C\c1ccc(O)c(O)c1)N/N=C/c1ccc(O)c(O)c1 | -6.7% (inactive) | –
87 | Cc1noc(NC(=O)Nc2ccccc2F)c1C#N | 0.368% [at 11.4 µM] (inactive) | –
88 | CCCCSc1ccc2nc(-c3ccc(C#N)cc3)cn2c1 | -24.5% (inactive) | –
89 | CCCCCC(=O)Nc1cc2[nH]c(=O)cc(COC)c2cc1C | -4.3% (inactive) | –
90 | O=C(c1cnccn1)N1CCC2(CC1)CN(Cc1cc(C(F)(F)F)cc(C(F)(F)F)c1)C2 | – | 0.398 µM (active)
91 | CCOC(=O)C1(S(=O)(=O)c2ccc(Cl)cc2)CCN(Cc2ccc(Cl)cc2)CC1 | – | 3.55 µM (active)
92 | CCc1nc(SCC(=O)NCCc2ccccc2)c2oc3ccccc3c2n1 | -12.7% (inactive) | –
93 | N#Cc1cccc(-c2nc3cnc(N4CCNCC4)nc3n(C3CC3)c2=O)c1 | 2.08% (inactive) | –
94 | Fc1cccc(NC(=S)NCCCN2CCOCC2)c1 | – | 7.94 µM (active)
95 | CCOC(=O)c1cc(CC)sc1NC(=O)c1cc(OCC)c(OCC)c(OCC)c1 | -1.3% (inactive) | –
96 | CC(C)c1ccc(C(=O)CC2(O)C(=O)N(CN3CCOCC3)c3ccccc32)cc1 (centres undefined) | 17.8% (inactive) | –
97 | c1ccc2c(N3CCOCC3)nc(-c3ccoc3)nc2c1 | -8.74% (inactive) | –
98 | Cc1scc2c1N(C(=O)CN1CCN(C)CC1)c1ccccc1NC2=O | – | inactive and 5.01 µM (active)
99 | COc1ccc(OC)c(C(=O)CN2C(=O)NC(C)(c3ccccc3)C2=O)c1 (centres undefined) | 3.09% (inactive) | –
100 | Cc1ccc(/C=C/c2nnc(-c3ccc(C)cc3)o2)cc1 | 28.6% (inactive) | –
101 | COc1ccc(NC(=O)CSc2nnc(C3CC3)n2N)cc1 | -7.25% (inactive) | –
102 | Cc1cc(=O)c2c(O)c(O)ccc2o1 | -8.29% (inactive) | –
103 | O=C1N=C(N2CCOCC2)S/C1=C/c1cccs1 | -3.07% (inactive) | –
104 | NC(=O)CNC(=O)[C@@H]1CC2(CC(c3ccccc3)=NO2)CN1C(=O)c1ccc(Br)cc1 (some centres undefined) | -20% (inactive) | –
